SMN2 splice up – increases expression of the SMN2 splice variant; HEK293 SMN2-luciferase splicing reporter, luminescence, 30-36 h; Potency, µM (doses to about 46.1 µM), actives largely listed as activators; 2.8% of 210,000 active; note: nearly all actives have a fitted effect of over 55% in size
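HEK293 cells carry an SMN2 […]–luciferase reporter in which exon 7 inclusion puts luciferase in frame. Cells were plated 10-12 h before compound addition, then incubated 30-36 h at 37C. ONE-Glo luminescence was read; sodium butyrate at 4.5 mM final served as control.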
NPC1 promoter act – NPC1 promoter activation | Huh7 NPC1 promoter luciferase reporter, 24 h | Potency, µM (series often up to 9.22 µM), actives largely listed as activators | 2.4% of 320,000 active | AID 485313; note: nearly all actives have a fitted effect of over 60% in size
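Huh7 reporter cells (NPC1 promoter driving luciferase) are dosed with compound for 24 h at 37 °C, 5% CO2; luciferase detection reagent is then added and luminescence measured after 10 min at ambient temperature.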
ELG1 genotoxic – induces genotoxicity in HEK293T cells with luciferase-tagged ELG1. HEK293T ELG1-luciferase reporter, luminescence, 16 h. Potency, µM (series often up to 46 µM), actives largely listed as activators. 1.3% of 330,000 active. AID 504466; note: nearly all actives have a fitted effect of over 60% in size
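After overnight (16 hr) compound treatment at 37 °C, ELG1-luciferase HEK293T cells were lysed with ONE-Glo; luminescence quantified 30 min later at room temperature.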
Rab9 prom act – activators of Rab9 promoter; Huh7 Rab9 promoter-luciferase reporter, luminescence, 24 h; Potency, µM (series often up to 9.22 µM), actives largely listed as activators; 2.8% of 320,000 active; AID 485297; note: nearly all actives have a fitted effect of over 60% in size
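Promoter activation is measured as luciferase luminescence in Huh7 cells stably transfected with a Rab9 promoter–luciferase construct, following 24 h compound exposure at 37 °C and 10 min reagent incubation at ambient temperature.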
KinaseGlo FLuc – blocks Kinase-Glo luciferase, a counter-screen artifact; Q27757; Kinase-Glo luciferase, ATP luminescence, 8 min; Potency, µM (series often up to 38.3 µM), most hits filed as inhibitors; 0.28% of 200,000 active; AID 1379; note: nearly all actives have a fitted effect of over 60% in size
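Luminescence was the read-out, taken after 8-minute incubation at ambient temperature. Luciferase turned over luciferin with 10 uM ATP in imidazole pH 7.2 buffer containing KCl, MgCl2, Tween 20 and BSA.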
FLuc modulator – inhibits or activates purified firefly luciferase, miR-21 counter-screen; Potency, µM (series often up to 57.5 µM), hits mostly inhibitors; 6.9% of 360,000 active; purified FLuc, Km substrates, luminescence inhibition; note: nearly all actives have a fitted effect of over 55% in size
Target sequence (P08659 whole entry, looked up): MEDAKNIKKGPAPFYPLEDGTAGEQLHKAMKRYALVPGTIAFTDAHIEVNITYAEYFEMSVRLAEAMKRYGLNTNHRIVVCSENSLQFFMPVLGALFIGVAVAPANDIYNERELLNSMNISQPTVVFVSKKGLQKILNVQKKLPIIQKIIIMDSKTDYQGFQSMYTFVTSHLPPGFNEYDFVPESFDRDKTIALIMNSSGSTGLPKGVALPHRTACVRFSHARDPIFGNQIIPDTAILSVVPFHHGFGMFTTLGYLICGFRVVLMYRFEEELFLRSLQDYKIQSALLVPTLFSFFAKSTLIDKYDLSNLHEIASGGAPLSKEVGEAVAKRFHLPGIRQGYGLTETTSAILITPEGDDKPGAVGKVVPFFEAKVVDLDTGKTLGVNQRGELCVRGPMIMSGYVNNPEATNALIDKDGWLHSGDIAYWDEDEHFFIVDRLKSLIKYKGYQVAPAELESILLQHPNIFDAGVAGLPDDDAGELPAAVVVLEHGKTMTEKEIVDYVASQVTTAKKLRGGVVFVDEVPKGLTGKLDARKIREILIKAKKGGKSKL
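Biochemical qHTS of compounds, final roughly 60 µM downward over six points, against 10 nM purified firefly luciferase using Km concentrations of substrates (10 uM D-luciferin, 10 uM ATP) in Tris acetate pH 7.5 buffer; luminescence output.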
A number is an active result; . = inactive; ? = inconclusive; / = no result shown; ! = repeats disagree; [ ] = another dose, or the depositor's remark. Only some compounds are listed: those with a hit (about 7.5% of all), similar ones and a draw of the others. Calls come from the whole dose curve; as a rule, active = well fitted curve in the direction sought with a large enough effect; inconclusive = small, poorly fitted or top-dose-only effect, or another doubt; inactive = no such curve, though single readings can be large; an effect the other way counts as inactive or inconclusive.

SMILES	SMN2 splice up	NPC1 promoter act	ELG1 genotoxic	Rab9 prom act	KinaseGlo FLuc	FLuc modulator
c1ccc(N/N=C(\Cc2nc3ccccc3[nH]2)c2ccccc2)cc1	13µM	?	?	.	.	7.6µM
Oc1ccccc1/C=N/NC(=S)NC1CC2CCC1C2 (stereo not given)	/	2µM	.	2.8µM	/	27µM
O=C(O)c1cccc(-c2nc3ccccc3[nH]2)c1	15.8µM	?	.	?	.	1.9µM
COc1ccc(Cn2c(SCc3ccc(C(=O)NCc4cccs4)cc3)nc3cccnc32)cc1	.	/	/	/	/	?
Oc1c(CN2CCN(c3ccccn3)CC2)cc(Cl)c2cccnc12	.	.	7.31µM	.	.	.
Cc1ccc(CNc2cc(C)nc3nc(-c4cccc(C)c4)nn23)cc1	/	/	/	/	/	12µM
CC(O)c1cccc(N=Cc2ccc3ccccc3c2O)c1 (stereo not given)	/	.	.	.	/	26.9µM
O=C(N/N=C/c1cccc2ccccc12)c1cccnc1	/	.	.	.	/	15µM
Cc1nc(SCc2cccc(C(=O)O)c2)nc2c1CCCC2	4.47µM	.	.	.	.	8.49µM
Cn1c(-c2ccc(F)c(F)c2)cc2onc(-c3ccccc3)c2c1=O	/	0.79µM	2.3µM	1.1µM	/	1.3µM
Cc1c(C(=O)N2CCOCC2)oc2ccc(S(=O)(=O)N3CCCC3)cc12	.	?	/	0.016µM	.	.
O=C(NN/C(=N/S(=O)(=O)c1ccc(Cl)cc1)c1ccccc1)c1cccc(Cl)c1	/	4µM	16µM	?	/	6µM
Oc1cc2ccccc2nc1-c1ccccc1Cl	/	.	.	.	/	.
CC1CC(C)CN(CCCNC(=O)CN2C(=O)COc3ccc(S(=O)(=O)N4CCOCC4)cc32)C1 (stereo not given)	/	.	.	.	/	.
COC(=O)c1ccc2[nH]c(CO)c(-c3ccccc3)c2c1	/	.	.	.	/	.
O=C(N/N=C/c1ccc(-c2ccccc2[N+](=O)[O-])o1)c1cccnc1	.	.	.	.	.	?
CCOC(=O)c1ccc(NC(=O)NCCOCCn2c(=O)oc3ccccc32)cc1	.	/	/	/	/	.
CCC(Sc1nc2ccccc2c2nc(CCn3c(C)nc4ccccc43)nn12)C(=O)Nc1ccc(F)cc1 (stereo not given)	/	/	/	/	/	.
O=C(O)c1ccccc1NC(=O)C1CCN(S(=O)(=O)c2cccc3nsnc23)CC1	/	.	.	.	/	.
Oc1ccc(N=Nc2ccc3c(c2)OCO3)c2ccccc12	/	?	5.2µM	3.2µM	/	7.6µM
O=C(Nc1ccc(N2CCOCC2)c(Cl)c1)c1cc2ccccc2o1	.	3.5µM	.	3.2µM	.	8.5µM
c1ccc(-c2nc3ccccc3[nH]2)cc1	/	3.55µM	?	1.58µM	/	7.57µM
COc1cc(NC(=S)Nc2ccc3c(c2)OCCO3)cc(OC)c1OC	/	.	.	.	/	.
O=C(NCCN1C(=O)S/C(=C\c2cccc(Cl)c2Cl)C1=O)C1=COCCO1	/	.	?	.	/	.
Cc1nn(C)c2c1c(C(F)(F)F)cc(=O)n2CC(=O)NCc1ccc(OC(C)C)cc1	/	/	/	/	/	.
SMILES	SMN2 splice up	NPC1 promoter act	ELG1 genotoxic	Rab9 prom act	KinaseGlo FLuc	FLuc modulator
C=CCn1c(-c2cccc3ccccc23)n[nH]c1=S	.	.	.	.	.	.
Cc1cccc(Cn2c(C)c(C)c3cc(C(=O)NCc4ccco4)ccc32)c1	/	/	/	/	/	.
CCN(CC)CCNC(=O)c1cc(Nc2ccc(OC)c(OC)c2)nc2ccccc12	/	.	.	.	/	?
COC(=O)c1sc2nc3c(cc2c1N)COC(C)(C)C3	.	2.82µM	8.2µM	3.55µM	.	10.7µM
c1cc(CSc2nnc(-c3ccc4c(c3)OCO4)o2)ccn1	.	2.5µM	.	2.5µM	.	?
CCOc1ccc(CNc2cc(C)nc3nc(-c4cccc(C)c4)nn23)cc1OC	/	/	/	/	/	5.36µM
COC(=O)c1sccc1S(=O)(=O)N1CCN(c2cccc(C)c2)C(C)C1 (stereo not given)	/	/	/	/	/	.
CC(=O)Nc1ccc(SCC(=O)O)cc1	.	.	.	.	.	.
CCOC(=O)c1c(C)oc2c1c(C=NCC1CCCO1)c(O)c1ccccc12 (stereo not given)	.	.	.	.	.	9.5µM
Cc1ccc(Nc2nc(C(=O)NCc3ccco3)cs2)cc1	.	.	.	.	.	24µM
CCCN(C(=O)CCSc1ccc(F)cc1)c1c(N)n(Cc2ccccc2)c(=O)[nH]c1=O	/	.	.	.	/	.
COc1ccc(-n2cnc3cc(NCc4cccs4)ccc32)cc1	.	?	.	.	.	15µM
CC(=O)Nc1ccc2nc(NC(=O)CCc3ccccc3)sc2c1	.	.	.	?	.	.
O=C(Nc1ccc2nn(-c3ccccc3)nc2c1)c1ccco1	3.98µM	2.82µM	?	3.55µM	.	?
CCC1CCCCN1S(=O)(=O)c1cc2c(cc1C)NC(=O)CO2 (stereo not given)	/	/	/	/	/	.
O=C(Nc1ccccc1)Nc1ccc(Oc2cccnc2)nc1	/	.	.	.	/	13.5µM
O=C(O)c1ccccc1N/N=C\c1ccnc2ccccc12	5.01µM	0.355µM	0.581µM	?	.	0.169µM
CC(=C/c1ccco1)/C=N/N1CCN(c2ccccc2)CC1	?	2.51µM	?	1.78µM	10µM	2.69µM
Cc1cccn2c(=O)c(C(=O)NCCc3ccccc3)cnc12	/	/	/	/	/	4.8µM
COc1ccc(C(=O)NC(=S)Nc2ccccc2F)cc1	12.6µM	1.78µM	?	1.41µM	.	2.69µM
COc1ccccc1NC(=O)CSc1nc(SC)ns1	/	.	.	.	/	.
O=C1NC(=Nc2cccc(O)c2)S/C1=C\c1cccc([N+](=O)[O-])c1	/	.	.	.	/	.
CCN(C(=O)COC(=O)c1cc(OC)ccc1Br)C1CCS(=O)(=O)C1 (stereo not given)	/	/	.	/	/	/
CCC1(c2ccccc2)NC(=O)N(CC(=O)Nc2ccc(N3CCCC3)cc2C)C1=O (stereo not given)	/	.	.	.	/	.
O=C(Nc1onc2c1CCCC2)c1ccccc1	?	/	/	/	/	4.8µM
SMILES	SMN2 splice up	NPC1 promoter act	ELG1 genotoxic	Rab9 prom act	KinaseGlo FLuc	FLuc modulator
N/C(=N\OC(=O)CCC1CCCC1)c1ccccn1	?	.	?	.	.	0.48µM
COc1ccc(C2=NCC(CSc3nccc(=O)[nH]3)S2)cc1 (stereo not given)	.	.	.	.	.	19µM
O=C(Nc1cccnc1)c1cc(-c2ccc(Cl)c(Cl)c2)on1	/	.	.	.	/	?
COc1ccc(S(=O)(=O)NCCS(=O)(=O)N2CCN(c3ccccc3)CC2)cc1C	/	/	/	/	/	.
CC(=O)c1ccc(S(=O)(=O)Nc2ccc(-c3ccc(N4CCCCCC4)nn3)cc2)cc1	/	/	/	/	/	11µM
COc1ccc(C(=O)c2sc(Nc3ccccc3F)nc2N)cc1	/	2.82µM	?	2.24µM	/	10.7µM
COCC(=O)Nc1cc(C(=O)NCCc2ccccc2)ccc1Cl	0.63µM	1.8µM	?	2µM	.	?
Cn1c(=O)c2ncn(CC(=O)Nc3ccc(N4CCOCC4)cc3)c2n(C)c1=O	.	.	.	.	.	.
